# Values without a mark were called inactive. Records with an inconclusive call do not appear. Activity calls are given as the source filed them. Unless noted, calls come from the whole dose curve; as a rule, active = well fitted curve in either direction with a large enough effect (not every such curve was filed as active); inconclusive = small, poorly fitted or top-dose-only effect, or another doubt; inactive = flat fitted curve, though single readings scatter.
# Columns and labels:
# [1] = molecular target: Lysosomal acid glucosylceramidase (Homo sapiens) (UniProt P04062); assay: Glucocerebrosidase-p2 (AID 348; in the data active = potency below about 10 µM; note: potency is the fitted concentration of half-maximal effect); details: purified GBA, blue fluorogenic substrate, 40 min
# Lysosomal acid glucosylceramidase (Homo sapiens), sequence (P04062 whole entry, looked up): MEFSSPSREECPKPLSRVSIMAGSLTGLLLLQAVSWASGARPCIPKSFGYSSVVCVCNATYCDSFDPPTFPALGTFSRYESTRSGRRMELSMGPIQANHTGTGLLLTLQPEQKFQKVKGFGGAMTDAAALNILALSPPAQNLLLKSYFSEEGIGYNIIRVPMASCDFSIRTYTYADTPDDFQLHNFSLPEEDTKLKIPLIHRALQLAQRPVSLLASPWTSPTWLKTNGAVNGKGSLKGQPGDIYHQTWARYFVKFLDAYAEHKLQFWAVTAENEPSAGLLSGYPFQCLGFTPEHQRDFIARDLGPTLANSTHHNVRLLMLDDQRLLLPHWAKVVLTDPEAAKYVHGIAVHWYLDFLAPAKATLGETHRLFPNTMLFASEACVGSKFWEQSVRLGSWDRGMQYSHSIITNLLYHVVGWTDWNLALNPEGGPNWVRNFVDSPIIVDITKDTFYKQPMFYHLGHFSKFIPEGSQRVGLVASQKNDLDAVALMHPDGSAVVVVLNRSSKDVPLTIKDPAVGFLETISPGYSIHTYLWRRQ
# Summary of the method: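 Normal human glucocerebrosidase (0.2 nM) with blue fluorogenic substrate (80 uM final) in citrate/phosphate pH 5.9 with 10mM sodium taurocholate, 0.01% tween-20; 40 min RT, NaOH/glycine stop; fluorescence Ex 365/Em 440; AC50 from a titration from 0.6 nM upwards.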
# [2] = AP1 Signaling Pathway (AID 357); details: ME-180 AP-1-bla reporter, EGF-induced, beta-lactamase ratio, 5 h; at 7.69 µM (top of the series) unless noted;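 note: ME-180 reporter cells stimulated with EGF at its EC50 level; % is set by controls: 0 for no effect and ±100 for the full control effect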
# Summary of the method: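 First, ME-180 AP-1-bla cells were cultured overnight at 37 °C in low-serum Opti-MEM. Next, titrated compounds with EC50 EGF were incubated 5 hours. Finally, CCF4 was added for 2.5 hours and the 460/530 nm ratio recorded.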
# [3] = NFAT Signaling Pathway (AID 444); details: Jurkat NFAT-bla M1, carbachol, beta-lactamase ratio, 5 h; at 7.69 µM (top of the series) unless noted;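 note: carbachol stimulus at about its EC50 of 1 µM final; % is set by controls: 0 for no effect and ±100 for the full control effect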
# Summary of the method: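 Read-out: CCF4 FRET ratio (460 nm/530 nm) after 1 h RT dye loading, used for %activity and AC50 from titration series. Cells: Jurkat NFAT-β-lactamase/M1 line, treated with compound plus 1 uM carbachol for 5 h, 37 °C.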
# [4] = Stat Signaling Pathway (AID 446); details: ME-180 SIE beta-lactamase reporter, IL-6 stimulated, 5 h; at 7.69 µM (top of the series) unless noted;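 note: ME-180 cervical cancer cells given 40 pM IL-6 alongside compound; SIE-controlled beta-lactamase reporter measured as 460/530 nm FRET emission ratio; % is set by controls: 0 for no effect and ±100 for the full control effect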
# Summary of the method: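 FRET read-out (405 nm excitation, 460/530 nm emission) of a beta-lactamase reporter under a STAT-inducible element in ME-180 cervical carcinoma cells. Cells with compound receive 40 pM IL-6 for 5 h. Values are normalised to AC90 stimulation and AC90 JAK-inhibitor controls.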
# [5] = molecular target: Glucocorticoid receptor (Homo sapiens) (UniProt P04150); assay: GR-EFC Redistribution (AID 451; calls by dose curve; note: potency is the fitted concentration of half-maximal effect); details: CHO-K1 GR-EFC translocation, beta-gal luminescence, 2 h
# Glucocorticoid receptor (Homo sapiens), sequence (P04150 whole entry, looked up, the tested form may be a part): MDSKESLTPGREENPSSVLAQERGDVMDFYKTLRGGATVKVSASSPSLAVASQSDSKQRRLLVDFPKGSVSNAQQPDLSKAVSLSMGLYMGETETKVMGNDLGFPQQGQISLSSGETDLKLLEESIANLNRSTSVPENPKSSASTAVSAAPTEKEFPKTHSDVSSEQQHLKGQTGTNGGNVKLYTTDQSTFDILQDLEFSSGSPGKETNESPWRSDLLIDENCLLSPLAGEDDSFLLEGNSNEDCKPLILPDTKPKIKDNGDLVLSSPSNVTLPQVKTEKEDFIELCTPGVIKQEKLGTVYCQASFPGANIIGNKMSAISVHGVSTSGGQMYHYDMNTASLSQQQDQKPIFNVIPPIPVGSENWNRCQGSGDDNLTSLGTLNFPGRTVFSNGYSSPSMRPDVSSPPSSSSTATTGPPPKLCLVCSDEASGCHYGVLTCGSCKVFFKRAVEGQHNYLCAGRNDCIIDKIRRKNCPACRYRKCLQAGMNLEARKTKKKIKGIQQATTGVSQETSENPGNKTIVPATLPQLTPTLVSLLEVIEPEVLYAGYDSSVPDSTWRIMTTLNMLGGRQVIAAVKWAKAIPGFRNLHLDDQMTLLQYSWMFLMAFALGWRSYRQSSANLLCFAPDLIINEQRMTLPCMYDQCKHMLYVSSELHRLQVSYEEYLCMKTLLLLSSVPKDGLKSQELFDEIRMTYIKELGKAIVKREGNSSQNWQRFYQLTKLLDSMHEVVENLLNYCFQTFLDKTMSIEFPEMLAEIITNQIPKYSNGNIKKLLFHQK
# Summary of the method: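 Translocation of GR-ED fusion to nuclear EA restores b-gal, read by luminescence after 1 h room-temperature detection. Engineered CHO-K1 biosensor cells, 1,000/well, exposed 2 h at 37 C to titrations up to 46 uM final.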
# [6] = molecular target: Mitogen-activated protein kinase 10 (Mus musculus) (UniProt Q61831); assay: JNK3 AlphaScreen Assay (AID 530); details: JNK3 lysate, c-Jun phosphorylation; series mostly up to 57.1 µM;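 note: kinase came from lysate of stimulated human HepG2 cells; signal reports phosphorylation of biotinylated GST-cJun 1-79 at Ser73 with 10 µM ATP; % is set by controls: 0 for no effect and ±100 for the full control effect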
# Summary of the method: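 qHTS titrations with 15 min compound pre-incubation before adding ATP (10 uM final). Read-out: AlphaScreen of Ser73-phosphorylated biotin-GST-cJun using HepG2 lysate JNK3 activated by IL-1β and TNFα.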
# [7] = molecular target: 3',5'-cyclic-AMP phosphodiesterase 4B (Homo sapiens) (UniProt Q07343); assay: qHTS Assay for Inhibitors of PDE-IV (AID 607; active = well fitted activation curve with a large enough effect in the main read-out, with a control signal flat, not every such curve was filed as active; note: % of control where 0% means no effect); details: HEK293 ACTOne CNG channel cells, membrane potential fluorescence; series mostly up to 22.9 µM
# 3',5'-cyclic-AMP phosphodiesterase 4B (Homo sapiens), sequence (Q07343 whole entry, looked up): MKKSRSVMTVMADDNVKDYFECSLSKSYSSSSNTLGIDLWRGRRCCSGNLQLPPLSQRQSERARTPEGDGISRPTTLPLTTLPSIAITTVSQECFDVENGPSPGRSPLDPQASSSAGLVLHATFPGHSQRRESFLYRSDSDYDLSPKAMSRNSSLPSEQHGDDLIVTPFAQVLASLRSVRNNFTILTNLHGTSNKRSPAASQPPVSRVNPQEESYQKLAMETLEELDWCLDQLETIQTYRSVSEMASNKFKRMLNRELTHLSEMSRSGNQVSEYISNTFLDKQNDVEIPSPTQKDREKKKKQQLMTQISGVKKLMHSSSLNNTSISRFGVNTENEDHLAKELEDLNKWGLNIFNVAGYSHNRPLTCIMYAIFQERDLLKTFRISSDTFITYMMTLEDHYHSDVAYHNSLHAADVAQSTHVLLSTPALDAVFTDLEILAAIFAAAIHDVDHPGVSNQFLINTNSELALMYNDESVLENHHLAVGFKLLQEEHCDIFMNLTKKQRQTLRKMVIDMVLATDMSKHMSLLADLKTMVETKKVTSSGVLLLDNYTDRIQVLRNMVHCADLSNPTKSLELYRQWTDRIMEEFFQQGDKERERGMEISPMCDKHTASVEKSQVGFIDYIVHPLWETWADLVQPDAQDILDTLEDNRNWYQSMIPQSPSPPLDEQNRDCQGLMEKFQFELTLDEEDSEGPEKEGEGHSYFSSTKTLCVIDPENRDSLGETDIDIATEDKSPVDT
# Summary of the method: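 Cell-based read-out of cAMP via a modified cyclic nucleotide-gated channel and membrane potential dye (535/590 nm) in HEK293 cells expressing PDE4 endogenously. Compounds tested up to 22.9 uM final; 100 uM RO 20-1724 reference.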
# [8] = Primary qHTS for small molecule stabilizers of the endoplasmic reticulum resident proteome: Secreted ER Calcium Modulated Protein (SERCaMP) assay (AID 1508630; active = well fitted curve in the direction sought with a large enough effect; an effect the other way counts as inactive or inconclusive; note: % is set by controls: 0 for no effect and ±100 for the full control effect); details: SH-SY5Y GLuc-SERCaMP (Gaussia luciferase released on ER calcium loss) secretion, thapsigargin, luminescence; series mostly up to 38.4 µM
# Summary of the method: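 The SH-SY5Y reporter protocol was run at 3 concentrations up to 38.3 uM (primary) or 11 concentrations (follow-up): 16 h compound, 100 nM thapsigargin for 4 h, then extracellular luciferase luminescence.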
# [9] = molecular target: Cytochrome P450 3A4 (Homo sapiens) (UniProt P08684); assay: qHTS Assay for Activators of Cytochrome P450 3A4 (AID 885; active = well fitted curve in the direction sought with a large enough effect; an effect the other way counts as inactive or inconclusive; note: nearly all actives have a fitted effect of over 65% in size); details: recombinant CYP3A4, Luciferin-PPXE luminescence, 60 min; series mostly up to 57.1 µM
# Cytochrome P450 3A4 (Homo sapiens), sequence (P08684 whole entry, looked up): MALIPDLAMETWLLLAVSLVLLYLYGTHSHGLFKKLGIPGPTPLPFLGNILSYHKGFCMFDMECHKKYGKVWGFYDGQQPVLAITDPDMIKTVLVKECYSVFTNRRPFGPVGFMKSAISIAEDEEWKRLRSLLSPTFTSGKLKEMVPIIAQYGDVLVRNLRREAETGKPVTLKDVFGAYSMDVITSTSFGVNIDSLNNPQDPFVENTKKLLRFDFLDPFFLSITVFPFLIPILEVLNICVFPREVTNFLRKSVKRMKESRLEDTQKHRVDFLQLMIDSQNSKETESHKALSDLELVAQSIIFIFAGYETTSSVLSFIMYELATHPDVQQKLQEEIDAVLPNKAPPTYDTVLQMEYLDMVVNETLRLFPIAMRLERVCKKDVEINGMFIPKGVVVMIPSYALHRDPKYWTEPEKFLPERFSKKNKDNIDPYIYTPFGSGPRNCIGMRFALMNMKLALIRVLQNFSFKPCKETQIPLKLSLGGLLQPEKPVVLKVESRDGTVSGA
# Summary of the method: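 Luminescent readout of luciferin formed from 25 uM Luciferin-PPXE (KM level) by 20 nM CYP3A4 in 200 mM KPO4, with 60 min NADPH-driven reaction at room temperature after 10 min compound exposure. Ketoconazole (57 uM) defined 100% inhibition.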
# [10] = qHTS Assay for Identification of Small Molecule Agonists for Hypoxia Response Element Signaling Pathway (AID 914; active = well fitted activation curve with a large enough effect in the signal ratio, with a control signal flat, not every such curve was filed as active; the % refers to the signal ratio; note: % of control where 0% means no effect); details: ME-180 (cervical carcinoma) HRE-bla reporter, beta-lactamase ratio, CoCl2, 17 h; activation: stronger effect = higher value
# Summary of the method: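 Cells were plated overnight, pin-dosed with compound in a titration series, co-stimulated with EC50 CoCl2 and incubated 17 hours at 37 degrees Celsius. CCF4 substrate was then loaded, and AC50 values came from the 460nm/530nm ratio.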
# [11] = molecular target: Cytochrome P450 3A4 (Homo sapiens) (UniProt P08684); assay: qHTS Assay for Inhibitors and Substrates of Cytochrome P450 3A4 (AID 884; active = well fitted curve in the direction sought with a large enough effect; an effect the other way counts as inactive or inconclusive; note: nearly all actives have a fitted effect of over 50% in size; note: potency is the fitted concentration of half-maximal effect); details: recombinant CYP3A4, Luciferin-PPXE luminescence; series mostly up to 57.1 µM
# Summary of the method: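 Luminescent readout of luciferin produced by CYP3A4 (20 nM) dealkylation of Luciferin-PPXE, 25 uM (its KM). NADPH-driven reaction ran 60 min at RT after 10 min compound preincubation; data scaled to 57 uM ketoconazole as 100% inhibition.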
Structure (SMILES),Potency [1],"activity change, negative = inhibition [2]","activity change, negative = inhibition [3]","activity, negative = inhibition [4]",Potency [5],Potency [6],Potency [7],outcome [8],Potency [9],activation [10],Potency [11]
N#Cc1cccc(NC(=O)N2CCC3(CC2)CCN(C(=O)c2cnccn2)CC3)c1,> 11.4 µM,-8.55%,-3%,2.13%,> 46 µM,inactive,inactive,inactive,–,–,–
N#Cc1cccc(NC(=O)N2CCCC3(CCN(C(=O)c4cnccn4)CC3)C2)c1,> 11.4 µM,-1.03%,-9.23%,0.635%,> 46 µM,inactive,–,inactive,inactive,0.071%,–
O=C(c1ccncc1)N1CCC[C@@]2(CCN(Cc3ccccc3)C2)C1,> 11.4 µM,1%,-11.7%,7.78%,> 46 µM,inactive,inactive,inactive,inactive,–,–
O=C(c1csnn1)N1CCC2(CCCN(c3ncccn3)C2)CC1,> 11.4 µM,5.51%,2.44%,1.38%,> 46 µM,inactive,inactive,inactive,–,–,–
COc1ccc(C(=O)N2CCC3(CCN(Cc4nccs4)CC3)CC2)cc1,> 11.4 µM,-14.6%,-8.01%,-11.9%,> 46 µM,inactive,inactive,inactive,–,–,inactive
Cn1cccc1C(=O)N1CCC[C@@]2(CCN(c3cccc(-c4ccccc4)c3)C2)C1,> 11.4 µM,-10.7%,-10.5%,-14.4%,> 46 µM,–,–,inactive,inactive,–,7.94 µM (active)
COC(=O)N1CCC2(CCN(C(=O)Nc3ccc(OC)cc3)CC2)CC1,> 11.4 µM,-1.58%,-8.6%,3.42%,> 46 µM,inactive,inactive,inactive,–,–,–
O=C(c1ccncc1)N1CCC2(CCCN(c3ccc(-c4ccccc4)cc3)C2)CC1,> 11.4 µM,-6.85%,14.6%,-6.26%,> 46 µM,inactive,inactive,inactive,–,–,–
O=C(c1cccc(F)c1)N1CCC2(CCCN(c3ccc(-c4ccccc4)cc3)C2)CC1,> 11.4 µM,6.64%,-3.55%,1.09%,> 46 µM,inactive,inactive,inactive,inactive,–,–
Cc1noc(C)c1C(=O)N1CCC2(CCCN(c3ccccn3)C2)CC1,> 11.4 µM,-4.45%,-10.8%,-8.83%,> 46 µM,inactive,inactive,inactive,inactive,–,–
CC(=O)N1CCC2(CC1)CCN(c1ccccc1)CC2,> 11.4 µM,16.1%,-0.227%,2.99%,> 46 µM,inactive,inactive,inactive,–,-2.78%,–
O=C(Nc1ccccc1)N1CCC2(CCNCC2)CC1,> 11.4 µM,-1.92%,-7.88%,10.8%,> 46 µM,inactive,inactive,inactive,–,–,–
COc1ccc(C(=O)N2CCC[C@@]3(CCN(Cc4ccccc4OC)C3)C2)cc1,> 11.4 µM,11.7%,-18.6%,5.47%,> 46 µM,inactive,inactive,inactive,–,–,–
O=C(Nc1cccc(F)c1)N1CCC2(CC1)CCN(C(=O)c1ccncc1)CC2,> 11.4 µM,-9.1%,-6.93%,-7.63%,> 46 µM,inactive,inactive,inactive,inactive,–,–

# From PubChem BioAssay (NCATS)
